Among the data in ChEMBL document CHEMBL3988442, “University of Dundee, Small-Polar-MMV Screening Library” (2021) are Percent Effect values, retold here.

What all share (set-up): scale not given: direction of the effect not stated beside the values
For assay [1], the target named is Protein translocase subunit SecA (Escherichia coli (strain K12)) (UniProt P10408). The assay can be described thus: Assay to Identify E. coli SecA ATPase Inhibitors. The note with it: 30 µM. The format is functional.
Protein translocase subunit SecA (Escherichia coli (strain K12)), sequence (P10408 whole entry): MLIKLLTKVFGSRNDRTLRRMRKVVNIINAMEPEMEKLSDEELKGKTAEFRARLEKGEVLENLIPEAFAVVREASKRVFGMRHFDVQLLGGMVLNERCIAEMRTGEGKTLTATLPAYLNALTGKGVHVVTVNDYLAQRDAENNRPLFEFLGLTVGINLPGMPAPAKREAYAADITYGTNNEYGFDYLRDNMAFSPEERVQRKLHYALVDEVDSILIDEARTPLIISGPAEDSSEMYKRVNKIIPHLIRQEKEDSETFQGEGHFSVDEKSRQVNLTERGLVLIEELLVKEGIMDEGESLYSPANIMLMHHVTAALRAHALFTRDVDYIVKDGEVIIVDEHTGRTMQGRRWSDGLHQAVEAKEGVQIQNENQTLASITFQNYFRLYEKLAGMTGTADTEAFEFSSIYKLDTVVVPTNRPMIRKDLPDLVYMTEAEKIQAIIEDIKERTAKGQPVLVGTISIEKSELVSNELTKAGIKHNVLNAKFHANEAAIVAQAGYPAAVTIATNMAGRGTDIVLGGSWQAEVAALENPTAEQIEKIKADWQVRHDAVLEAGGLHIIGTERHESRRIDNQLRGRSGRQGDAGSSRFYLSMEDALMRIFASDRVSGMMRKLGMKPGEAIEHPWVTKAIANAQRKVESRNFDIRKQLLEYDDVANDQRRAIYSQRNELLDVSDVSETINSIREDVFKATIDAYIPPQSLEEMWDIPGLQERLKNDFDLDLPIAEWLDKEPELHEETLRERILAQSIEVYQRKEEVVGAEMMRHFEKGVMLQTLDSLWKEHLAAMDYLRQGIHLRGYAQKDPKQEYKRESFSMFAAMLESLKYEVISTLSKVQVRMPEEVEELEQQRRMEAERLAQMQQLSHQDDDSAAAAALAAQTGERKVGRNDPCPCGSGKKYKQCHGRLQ
Assay [2] deals with T1, Ubiquitin-activating enzyme e1, putative (Leishmania donovani (strain BPK282A1)) (UniProt E9BSI1).
T1 sequence (whole entry): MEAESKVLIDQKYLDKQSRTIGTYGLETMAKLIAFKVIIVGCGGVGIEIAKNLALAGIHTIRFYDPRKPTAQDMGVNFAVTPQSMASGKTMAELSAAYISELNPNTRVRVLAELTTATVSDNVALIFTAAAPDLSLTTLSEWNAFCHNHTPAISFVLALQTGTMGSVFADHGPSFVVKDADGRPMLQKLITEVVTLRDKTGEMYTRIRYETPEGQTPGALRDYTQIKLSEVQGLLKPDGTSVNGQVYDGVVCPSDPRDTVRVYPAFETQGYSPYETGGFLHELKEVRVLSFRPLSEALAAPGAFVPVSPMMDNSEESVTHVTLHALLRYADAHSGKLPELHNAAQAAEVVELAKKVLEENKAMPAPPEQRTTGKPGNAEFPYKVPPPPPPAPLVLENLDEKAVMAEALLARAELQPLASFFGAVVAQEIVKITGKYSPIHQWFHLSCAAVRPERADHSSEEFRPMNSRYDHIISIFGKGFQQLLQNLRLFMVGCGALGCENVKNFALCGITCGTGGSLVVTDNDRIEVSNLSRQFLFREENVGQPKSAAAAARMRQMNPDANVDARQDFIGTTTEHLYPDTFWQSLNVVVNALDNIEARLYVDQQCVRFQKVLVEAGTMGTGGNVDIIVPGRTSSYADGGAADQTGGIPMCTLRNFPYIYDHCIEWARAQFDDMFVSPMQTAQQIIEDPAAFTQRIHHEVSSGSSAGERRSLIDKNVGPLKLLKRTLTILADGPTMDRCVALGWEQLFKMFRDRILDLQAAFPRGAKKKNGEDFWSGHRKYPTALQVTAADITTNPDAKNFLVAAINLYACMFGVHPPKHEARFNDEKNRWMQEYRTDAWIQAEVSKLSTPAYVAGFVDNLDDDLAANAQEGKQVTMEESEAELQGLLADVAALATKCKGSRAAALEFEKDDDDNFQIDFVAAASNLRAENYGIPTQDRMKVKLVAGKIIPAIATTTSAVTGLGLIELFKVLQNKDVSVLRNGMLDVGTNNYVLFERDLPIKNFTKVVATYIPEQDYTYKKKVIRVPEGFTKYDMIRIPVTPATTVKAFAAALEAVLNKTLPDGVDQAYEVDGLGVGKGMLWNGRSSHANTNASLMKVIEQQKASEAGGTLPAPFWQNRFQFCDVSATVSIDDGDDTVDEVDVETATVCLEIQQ
The assay can be described thus: Leishmania donovani Ubiquitin Activating Enzyme (LdE1). The conditions noted are these: 30 µM. The format is functional.

Assay [3] addresses AMP-activated protein kinase, AMPK (Homo sapiens) (UniProt P54646+O43741+P54619+Q9UGJ0+Q9Y478+Q13131+Q9UGI9). The assay can be described thus: AMP-dependent Kinase enzyme assay. An in vitro enzyme assay that detects ADP turnover that is directly proportional to AMPK activity. This uses naive AMPK that is activated during the assay with MK-8722. The conditions noted are these: 30 µM. It counts as functional.

In assay [4] the target is Sialic acid-binding Ig-like lectin 9 (Homo sapiens) (UniProt Q9Y336). The assay can be described thus: Hs-Siglec9 ALPHAscreen SOP 20170721. The conditions noted are these: 10 µM. In general terms: Bead proximity is the source of the signal in Alpha formats.
Sialic acid-binding Ig-like lectin 9 (Homo sapiens), sequence (Q9Y336 whole entry): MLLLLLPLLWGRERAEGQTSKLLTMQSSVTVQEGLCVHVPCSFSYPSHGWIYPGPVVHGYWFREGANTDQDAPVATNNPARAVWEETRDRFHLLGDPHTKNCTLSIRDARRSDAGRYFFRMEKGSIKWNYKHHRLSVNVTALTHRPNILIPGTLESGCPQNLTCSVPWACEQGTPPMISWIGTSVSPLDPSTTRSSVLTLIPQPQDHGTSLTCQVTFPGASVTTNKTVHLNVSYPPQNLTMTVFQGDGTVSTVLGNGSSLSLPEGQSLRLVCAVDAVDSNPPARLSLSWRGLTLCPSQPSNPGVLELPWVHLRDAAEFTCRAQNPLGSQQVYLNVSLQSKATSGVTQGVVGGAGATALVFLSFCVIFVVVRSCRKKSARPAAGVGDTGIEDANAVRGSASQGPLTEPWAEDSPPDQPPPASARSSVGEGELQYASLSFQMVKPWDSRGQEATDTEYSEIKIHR
The test system of a further assay is Trypanosoma cruzi. The assay can be described thus: Trypanosoma cruzi phosphomannomutase and mannose-1-phosphate guanylyltransferase assay. The format is functional. The conditions noted are these: 10 µM.
For assay [5], the target named is T2, Arginase-2, mitochondrial (Homo sapiens) (UniProt P78540).
T2 sequence (whole entry): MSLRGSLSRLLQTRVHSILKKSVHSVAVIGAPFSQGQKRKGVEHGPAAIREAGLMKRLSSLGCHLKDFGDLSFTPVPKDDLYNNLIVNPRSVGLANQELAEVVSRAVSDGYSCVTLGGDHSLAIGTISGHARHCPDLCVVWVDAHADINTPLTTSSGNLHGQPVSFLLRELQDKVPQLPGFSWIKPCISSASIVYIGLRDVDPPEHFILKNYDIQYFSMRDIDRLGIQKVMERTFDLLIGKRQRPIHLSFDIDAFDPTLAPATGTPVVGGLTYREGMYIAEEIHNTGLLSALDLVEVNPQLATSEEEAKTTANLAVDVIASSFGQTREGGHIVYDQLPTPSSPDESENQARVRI
The assay can be described thus: in vitro enzyme assay to detect the production of urea directly proportional to the activity of Arginase II. Note: in the data most compounds retested in dose-response had high values. The note with it: 33.3 µM. It counts as functional.

In assay [6] the target is T3, Proteasome subunit beta (Trypanosoma cruzi) (UniProt O96673).
T3 sequence (whole entry): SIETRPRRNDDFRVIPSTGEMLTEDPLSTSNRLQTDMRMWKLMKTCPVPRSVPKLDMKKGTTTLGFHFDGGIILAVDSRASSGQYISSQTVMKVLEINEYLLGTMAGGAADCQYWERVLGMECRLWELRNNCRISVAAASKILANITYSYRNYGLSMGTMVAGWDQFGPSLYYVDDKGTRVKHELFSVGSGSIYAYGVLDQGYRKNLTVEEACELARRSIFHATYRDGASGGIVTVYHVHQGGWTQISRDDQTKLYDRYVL
As to the kind of experiment: Trypanosoma cruzi proteasome chymotrypsin-like activity (TcProtChymo) assay. Note: in the data most compounds retested in dose-response had high values. The format is functional. The conditions noted are these: 9.37 µM.

The species named for a further assay is Homo sapiens. As to the kind of experiment: To identify inhibition of the IFN signalling (Jak-Stat) pathway via expression of an eGFP reporter gene under the control of an IFN-stimulated response element (ISRE) containing MxA promoter. It counts as functional. The conditions noted are these: 30 µM.
In assay [7] the target is T4, Tyrosyl-tRNA synthetase, putative (Trypanosoma cruzi (strain CL Brener)) (UniProt Q4DSP6).
T4 sequence (whole entry): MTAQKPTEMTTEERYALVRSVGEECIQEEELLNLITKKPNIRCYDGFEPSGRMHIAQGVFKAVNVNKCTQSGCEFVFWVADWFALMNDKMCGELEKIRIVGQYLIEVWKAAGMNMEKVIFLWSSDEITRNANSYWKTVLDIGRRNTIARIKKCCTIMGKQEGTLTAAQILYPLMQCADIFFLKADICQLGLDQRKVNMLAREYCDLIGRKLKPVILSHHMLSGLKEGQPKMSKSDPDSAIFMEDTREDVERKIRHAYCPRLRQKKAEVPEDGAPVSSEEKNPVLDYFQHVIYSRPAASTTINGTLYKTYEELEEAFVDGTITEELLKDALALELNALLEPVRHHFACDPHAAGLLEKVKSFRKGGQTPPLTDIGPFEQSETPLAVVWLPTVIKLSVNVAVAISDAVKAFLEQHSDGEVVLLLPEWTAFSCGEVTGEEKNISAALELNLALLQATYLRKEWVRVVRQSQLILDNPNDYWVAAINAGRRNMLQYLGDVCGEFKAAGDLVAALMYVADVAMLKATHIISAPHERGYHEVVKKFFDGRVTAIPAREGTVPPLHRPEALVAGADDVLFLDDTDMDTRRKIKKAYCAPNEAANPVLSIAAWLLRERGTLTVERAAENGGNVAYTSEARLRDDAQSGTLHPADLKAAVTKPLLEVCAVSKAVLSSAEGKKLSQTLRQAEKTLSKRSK
As to the kind of experiment: Trypanosoma cruzi tyrosyl tRNA synthetase (TcYRS) _High Tyrosine SOP. Note: in the data most compounds retested in dose-response had high values. It counts as functional. The note with it: 30 µM.

Assay [8] has as its target T4, Tyrosyl-tRNA synthetase, putative (Trypanosoma cruzi (strain CL Brener)). The assay can be described thus: Trypanosoma cruzi tyrosyl tRNA synthetase (TcYRS) SOP. The note with it: 30 µM. The format is functional.
For assay [9], the target named is Chromo domain-containing protein 1 (Saccharomyces cerevisiae (strain ATCC 204508 / S288c) (Baker's yeast)) (UniProt P32657). The assay can be described thus: ScCHD-1 Enzyme Inhibition Assay. Note: in the data most compounds retested in dose-response had high values. The format is functional. The note with it: 30 µM.
Chromo domain-containing protein 1 (Saccharomyces cerevisiae (strain ATCC 204508 / S288c) (Baker's yeast)), sequence (P32657 whole entry, the tested form may be a part): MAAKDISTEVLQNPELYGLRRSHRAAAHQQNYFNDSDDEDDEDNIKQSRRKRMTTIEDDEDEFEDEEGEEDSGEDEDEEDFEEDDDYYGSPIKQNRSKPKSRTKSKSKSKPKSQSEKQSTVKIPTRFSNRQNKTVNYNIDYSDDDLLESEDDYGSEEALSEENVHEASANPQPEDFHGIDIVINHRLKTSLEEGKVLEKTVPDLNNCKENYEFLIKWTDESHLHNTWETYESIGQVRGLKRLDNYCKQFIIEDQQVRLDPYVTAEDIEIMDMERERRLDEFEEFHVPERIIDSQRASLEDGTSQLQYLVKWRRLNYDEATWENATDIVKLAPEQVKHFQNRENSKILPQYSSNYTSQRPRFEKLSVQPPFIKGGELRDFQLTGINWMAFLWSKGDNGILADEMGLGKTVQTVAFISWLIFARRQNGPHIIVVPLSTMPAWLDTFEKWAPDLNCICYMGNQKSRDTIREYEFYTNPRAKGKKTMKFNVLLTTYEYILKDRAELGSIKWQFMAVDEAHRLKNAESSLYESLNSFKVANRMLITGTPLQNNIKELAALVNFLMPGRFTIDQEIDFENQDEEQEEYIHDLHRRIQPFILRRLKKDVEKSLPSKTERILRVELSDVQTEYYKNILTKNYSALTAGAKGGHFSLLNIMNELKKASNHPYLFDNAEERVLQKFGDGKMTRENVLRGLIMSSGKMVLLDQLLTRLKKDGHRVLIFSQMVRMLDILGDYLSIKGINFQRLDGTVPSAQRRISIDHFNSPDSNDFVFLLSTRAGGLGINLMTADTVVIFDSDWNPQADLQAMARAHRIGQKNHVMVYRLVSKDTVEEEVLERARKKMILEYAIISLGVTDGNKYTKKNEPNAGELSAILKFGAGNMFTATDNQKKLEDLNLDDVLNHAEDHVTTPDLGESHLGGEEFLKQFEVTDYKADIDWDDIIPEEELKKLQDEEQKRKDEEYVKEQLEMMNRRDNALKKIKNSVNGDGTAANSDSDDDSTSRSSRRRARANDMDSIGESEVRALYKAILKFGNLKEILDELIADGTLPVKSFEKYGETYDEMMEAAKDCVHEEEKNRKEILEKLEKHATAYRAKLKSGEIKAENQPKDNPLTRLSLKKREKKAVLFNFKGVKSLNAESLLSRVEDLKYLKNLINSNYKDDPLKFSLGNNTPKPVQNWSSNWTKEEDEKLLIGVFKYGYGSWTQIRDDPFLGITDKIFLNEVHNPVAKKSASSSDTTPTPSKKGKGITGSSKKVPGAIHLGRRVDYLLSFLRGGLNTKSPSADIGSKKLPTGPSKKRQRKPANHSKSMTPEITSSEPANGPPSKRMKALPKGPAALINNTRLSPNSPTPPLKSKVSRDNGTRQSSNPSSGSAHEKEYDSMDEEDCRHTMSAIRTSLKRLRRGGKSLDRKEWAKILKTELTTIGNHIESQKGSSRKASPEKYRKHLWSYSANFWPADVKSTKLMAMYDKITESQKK

For some of these results: Measured potencies and affinities stand elsewhere.

For the compound `O=C(c1cccs1)N1CCC(O)(CN2CCc3ccccc3C2)C1` (stereo not drawn), the Percent Effect in assay [1] was -1.45%; in [2] it was 4.05%; in assay [3], 0.49%; in assay [4], 2.19%; with Trypanosoma cruzi it was -4.74%; in assay [5] it was 5.34%. The Percent Effect was 11.7% in [6]; 7.61% in the assay listed under Homo sapiens; 2.15% in assay [7]; 3.9% in [8]; -12.6% in [9].

For `CC1CCCN(C(=O)c2csc(S(N)(=O)=O)c2)CC1` (stereo not drawn), the Percent Effect in assay [1] is -6.52%; in assay [2], 2.7%; in assay [3] it was 1.27%; in [4], -1.52%; in the assay with Trypanosoma cruzi, -6.75%; in [5], 0.248%. In addition, the Percent Effect in assay [6] was -0.944%; in the assay filed under Homo sapiens, -3.67%; in assay [7], 4.3%; in assay [8] it was 6.17%; in assay [9], -0.416%.

Take `NC(=O)COc1cccc(C(=O)Nc2cnc3n2CCCC3)c1`: the Percent Effect in assay [1] is -4.34%; in [2], 6.94%; in assay [3] it was -7.99%; in assay [4] it was 1.81%; in the assay with Trypanosoma cruzi, -1.26%; in assay [5], 6.18%. In addition, the Percent Effect in [6] was 10.7%; in the assay filed under Homo sapiens it was -0.649%; in [7], 8.42%; in [8], 15.4%; in assay [9] it was -3.57%.

As for `COc1cc(CN(C)C(=O)NCCC2CCCO2)ccc1SC` (stereo not drawn), the Percent Effect in assay [1] is -3%; in [2] it was 8.11%; in assay [3] it was -5.1%; in assay [4], 2.6%; in the assay on Trypanosoma cruzi it was 0.781%; in assay [5], 0.833%. The Percent Effect in assay [6] is 10.1%; in the assay filed under Homo sapiens, -25.6%; in assay [7], -13.9%; in assay [8] it was 3.66%; in assay [9] it was -5.8%.

With `O=C1NCC2(CCCN(Cc3ccccc3F)C2)Oc2ccccc21` (stereo not drawn), the Percent Effect in assay [1] is 1.88%; in [2] it was 12.2%; in assay [3], 9.79%; in assay [4], -6.32%; in the assay on Trypanosoma cruzi, -2.77%; in assay [5] it was 5.34%. Besides, the Percent Effect in assay [6] was 9.52%; in the assay listed under Homo sapiens, 9.51%; in [7], 3.23%; in [8] it was 9.09%; in [9], -14.2%.

As for `CN(CCN1CCCCC1)C(=O)c1cc(CN2CCOCC2)on1`, the Percent Effect is -2.82% in [1]; 8.22% in assay [2]; -18.2% in [3]; -4.57% in [4]; 2.74% in the assay with Trypanosoma cruzi; 1.82% in assay [5]. In addition, the Percent Effect in [6] is 21.8%; in the assay filed under Homo sapiens it was -8.25%; in [7], 7.53%; in assay [8], 20%; in assay [9] it was -3.28%.

For the compound `CCN(Cc1ccc2c(c1)OCO2)C(=O)c1ccc(C)[nH]c1=O`, the Percent Effect in [1] is -4.38%; in assay [2], 13.2%; in assay [3], -8.05%; in assay [4], -3.99%; in the assay with Trypanosoma cruzi it was 11.5%; in assay [5] it was -1.92%. Moreover, the Percent Effect was 11.9% in assay [6]; 15.1% in the assay filed under Homo sapiens; 10.3% in [7]; 19.5% in assay [8]; -15.7% in [9].

With `CN(CCCc1cnn(C)c1)C(=O)C1COc2ccccc2C1` (stereo not drawn), the Percent Effect in assay [1] was 0.742%; in assay [2] it was 8.22%; in assay [3], 1.84%; in assay [4] it was -1.88%; in the assay with Trypanosoma cruzi, -1.37%; in assay [5], 2.27%. The Percent Effect was 20.6% in assay [6]; 9.33% in the assay filed under Homo sapiens; 2.15% in assay [7]; 17.5% in [8]; -14.2% in [9].
